# Publication PMC7862700, “An all-to-all approach to the identification of sequence-specific readers for epigenetic DNA modifications on cytosine”
# Columns and labels:
# Assay in all cases: DAPPL (digital affinity profiling via proximity ligation, sequencing); 10 mM Tris-HCl pH 7.5, 50 mM NaCl, 1 mM DTT, 4% glycerol, room temperature, 30 min; GST-TFs on glutathione beads, 16-mer random dsDNA library, 0.1% formaldehyde crosslink after washing; high values mean tight binding
# Conditions in all cases: protein: recombinant; tags: N-terminal GST; dsDNA, one strand shown
# ELK1 = target: T1, ELK1 (Homo sapiens, UniProt P19419 1-428)
# T1 sequence: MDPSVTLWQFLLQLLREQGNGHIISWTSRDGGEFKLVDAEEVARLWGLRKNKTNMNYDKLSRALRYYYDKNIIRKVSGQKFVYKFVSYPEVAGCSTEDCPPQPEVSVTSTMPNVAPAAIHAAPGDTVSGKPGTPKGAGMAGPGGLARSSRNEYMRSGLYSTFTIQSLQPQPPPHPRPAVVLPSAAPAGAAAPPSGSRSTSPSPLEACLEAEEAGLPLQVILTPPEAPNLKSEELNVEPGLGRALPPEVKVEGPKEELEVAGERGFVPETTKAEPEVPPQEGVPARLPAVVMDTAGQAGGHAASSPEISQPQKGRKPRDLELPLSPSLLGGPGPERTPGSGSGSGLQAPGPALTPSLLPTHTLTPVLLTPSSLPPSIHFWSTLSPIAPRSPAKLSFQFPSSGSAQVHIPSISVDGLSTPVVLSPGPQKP
# Method in brief: (§1)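 GST fusions of human transcription factors were expressed in yeast and captured with glutathione beads. Once given DNA barcodes and pooled alongside a tag-only sample, they were incubated for 30 min at room temperature with 200 nmole of a random double-stranded 16-mer DNA library in Tris/NaCl/DTT/glycerol buffer, then washed, crosslinked (0.1% formaldehyde), proximity-ligated, PCR-amplified and sequenced on an Illumina NextSeq500. The binding signal of each hexamer is its read frequency for a factor divided by its frequency for the tag-only sample.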
# SPI1 = SPI1 (Homo sapiens, UniProt P17947 1-270)
# Method in brief: as §1
# ELK3 = target: T2, ELK3 (Homo sapiens, UniProt P41970 1-407)
# T2 sequence: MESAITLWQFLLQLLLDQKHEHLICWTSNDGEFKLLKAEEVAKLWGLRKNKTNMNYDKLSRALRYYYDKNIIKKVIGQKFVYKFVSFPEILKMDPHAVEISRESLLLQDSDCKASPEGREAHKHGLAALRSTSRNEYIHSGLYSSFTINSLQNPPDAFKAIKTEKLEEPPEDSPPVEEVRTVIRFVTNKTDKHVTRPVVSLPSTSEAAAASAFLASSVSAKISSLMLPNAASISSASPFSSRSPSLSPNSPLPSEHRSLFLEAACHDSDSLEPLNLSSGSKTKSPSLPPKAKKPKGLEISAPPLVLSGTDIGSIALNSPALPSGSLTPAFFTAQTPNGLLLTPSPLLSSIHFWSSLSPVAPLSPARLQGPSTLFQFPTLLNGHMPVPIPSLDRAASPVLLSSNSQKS
# Method in brief: as §1
# SPIC = target: T3, SPIC (Homo sapiens, UniProt Q8N5J4 1-248)
# T3 sequence: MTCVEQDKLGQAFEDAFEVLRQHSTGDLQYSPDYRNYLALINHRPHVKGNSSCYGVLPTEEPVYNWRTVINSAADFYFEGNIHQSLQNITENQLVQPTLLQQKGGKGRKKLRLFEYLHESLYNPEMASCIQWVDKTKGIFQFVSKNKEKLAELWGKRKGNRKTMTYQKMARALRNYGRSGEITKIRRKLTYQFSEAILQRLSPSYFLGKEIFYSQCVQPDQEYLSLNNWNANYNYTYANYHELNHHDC
# Method in brief: as §1
# ELF4 = ELF4 (Homo sapiens, UniProt Q99607 1-663)
# Chain of ELF4 (Q99607 whole entry): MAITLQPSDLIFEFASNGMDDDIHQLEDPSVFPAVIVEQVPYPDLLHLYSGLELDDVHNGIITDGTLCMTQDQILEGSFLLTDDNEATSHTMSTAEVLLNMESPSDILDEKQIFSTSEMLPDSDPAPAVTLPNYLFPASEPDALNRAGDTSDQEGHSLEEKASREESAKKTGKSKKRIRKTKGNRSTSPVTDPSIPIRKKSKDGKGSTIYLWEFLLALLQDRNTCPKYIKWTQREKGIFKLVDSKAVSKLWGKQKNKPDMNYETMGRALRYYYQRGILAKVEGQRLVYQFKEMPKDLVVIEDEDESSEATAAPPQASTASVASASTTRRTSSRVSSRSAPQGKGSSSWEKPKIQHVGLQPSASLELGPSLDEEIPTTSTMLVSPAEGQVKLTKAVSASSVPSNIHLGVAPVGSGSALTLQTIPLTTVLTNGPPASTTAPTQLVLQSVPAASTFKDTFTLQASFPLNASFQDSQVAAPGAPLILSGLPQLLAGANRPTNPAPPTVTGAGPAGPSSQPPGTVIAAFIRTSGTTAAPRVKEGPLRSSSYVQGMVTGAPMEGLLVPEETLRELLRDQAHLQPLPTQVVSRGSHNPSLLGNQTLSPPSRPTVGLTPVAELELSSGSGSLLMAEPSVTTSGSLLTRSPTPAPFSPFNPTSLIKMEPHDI
# Method in brief: as §1
# ELF3 = target: T4, ELF3 (Homo sapiens, UniProt P78545 1-371)
# T4 sequence: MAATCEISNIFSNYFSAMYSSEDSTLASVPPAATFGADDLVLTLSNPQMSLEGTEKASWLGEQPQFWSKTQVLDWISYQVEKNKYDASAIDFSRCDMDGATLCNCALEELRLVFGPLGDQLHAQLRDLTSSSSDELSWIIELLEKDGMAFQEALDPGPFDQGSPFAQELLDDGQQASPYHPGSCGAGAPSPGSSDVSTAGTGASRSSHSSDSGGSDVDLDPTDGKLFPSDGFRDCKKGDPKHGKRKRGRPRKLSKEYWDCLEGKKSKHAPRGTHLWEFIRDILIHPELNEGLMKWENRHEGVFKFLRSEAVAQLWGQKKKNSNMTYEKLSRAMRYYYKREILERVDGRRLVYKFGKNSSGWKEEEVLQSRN
# Method in brief: as §1
# GABPA = target: T5, GABPA (Homo sapiens, UniProt Q06546 1-454)
# T5 sequence: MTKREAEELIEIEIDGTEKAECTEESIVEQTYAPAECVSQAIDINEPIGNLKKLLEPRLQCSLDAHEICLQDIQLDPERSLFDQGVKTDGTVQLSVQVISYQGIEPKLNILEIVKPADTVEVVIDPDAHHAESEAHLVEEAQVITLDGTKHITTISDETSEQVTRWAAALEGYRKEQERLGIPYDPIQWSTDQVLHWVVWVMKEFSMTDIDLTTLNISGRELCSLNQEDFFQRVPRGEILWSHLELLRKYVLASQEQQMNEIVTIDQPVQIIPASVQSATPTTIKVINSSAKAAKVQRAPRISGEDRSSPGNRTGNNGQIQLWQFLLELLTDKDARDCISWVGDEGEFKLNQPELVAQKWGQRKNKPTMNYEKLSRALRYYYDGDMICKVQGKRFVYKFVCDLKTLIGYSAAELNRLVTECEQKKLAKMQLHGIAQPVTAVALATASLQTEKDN
# Method in brief: as §1
# ELF1 = ELF1 (Homo sapiens, UniProt P32519 1-619)
# Chain of ELF1 (P32519 whole entry): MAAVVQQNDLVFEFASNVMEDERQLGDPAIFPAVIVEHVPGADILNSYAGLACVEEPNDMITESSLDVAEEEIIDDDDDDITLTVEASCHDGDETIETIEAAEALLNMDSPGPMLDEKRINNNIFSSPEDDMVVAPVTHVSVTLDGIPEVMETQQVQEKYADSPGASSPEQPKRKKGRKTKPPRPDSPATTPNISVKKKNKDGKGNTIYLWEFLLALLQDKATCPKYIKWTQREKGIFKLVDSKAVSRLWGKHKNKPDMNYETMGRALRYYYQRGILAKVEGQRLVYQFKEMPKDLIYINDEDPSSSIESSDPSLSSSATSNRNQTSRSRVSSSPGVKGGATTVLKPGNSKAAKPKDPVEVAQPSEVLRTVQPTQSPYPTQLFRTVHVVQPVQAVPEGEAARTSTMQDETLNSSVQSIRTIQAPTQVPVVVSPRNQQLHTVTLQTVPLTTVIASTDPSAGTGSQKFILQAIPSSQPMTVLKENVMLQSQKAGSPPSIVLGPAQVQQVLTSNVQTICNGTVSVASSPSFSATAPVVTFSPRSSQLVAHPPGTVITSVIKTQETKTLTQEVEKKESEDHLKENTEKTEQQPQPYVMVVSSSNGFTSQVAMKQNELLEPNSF
# Method in brief: as §1
# EHF = target: T6, EHF (Homo sapiens, UniProt Q9NZC4 1-300)
# T6 sequence: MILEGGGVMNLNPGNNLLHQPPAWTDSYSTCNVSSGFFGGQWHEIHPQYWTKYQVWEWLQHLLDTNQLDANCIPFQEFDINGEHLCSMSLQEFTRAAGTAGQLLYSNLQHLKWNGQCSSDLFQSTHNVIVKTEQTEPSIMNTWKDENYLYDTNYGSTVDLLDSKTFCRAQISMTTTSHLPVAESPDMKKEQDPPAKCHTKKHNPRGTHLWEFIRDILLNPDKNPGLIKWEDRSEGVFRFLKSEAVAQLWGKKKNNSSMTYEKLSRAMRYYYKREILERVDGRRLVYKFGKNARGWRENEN
# Method in brief: as §1
# ERF = target: T7, ERF (Homo sapiens, UniProt P50548 1-548)
# T7 sequence: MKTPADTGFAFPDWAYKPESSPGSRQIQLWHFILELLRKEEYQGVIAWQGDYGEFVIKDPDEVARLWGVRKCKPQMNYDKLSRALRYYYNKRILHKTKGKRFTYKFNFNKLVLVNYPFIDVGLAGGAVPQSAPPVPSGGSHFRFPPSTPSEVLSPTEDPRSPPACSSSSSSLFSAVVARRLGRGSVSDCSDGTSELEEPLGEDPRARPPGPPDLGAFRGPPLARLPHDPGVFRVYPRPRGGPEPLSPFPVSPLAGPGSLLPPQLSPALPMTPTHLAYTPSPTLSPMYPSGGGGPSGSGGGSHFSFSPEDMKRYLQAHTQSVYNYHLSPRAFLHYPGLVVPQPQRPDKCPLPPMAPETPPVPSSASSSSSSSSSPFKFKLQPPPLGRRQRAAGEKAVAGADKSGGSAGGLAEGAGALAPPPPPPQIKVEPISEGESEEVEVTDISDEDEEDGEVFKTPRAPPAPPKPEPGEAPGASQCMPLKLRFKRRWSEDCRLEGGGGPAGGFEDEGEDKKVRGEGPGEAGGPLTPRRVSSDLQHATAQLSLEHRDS
# Method in brief: as §1
# ETS2 = target: T8, ETS2 (Homo sapiens, UniProt P15036 1-469)
# T8 sequence: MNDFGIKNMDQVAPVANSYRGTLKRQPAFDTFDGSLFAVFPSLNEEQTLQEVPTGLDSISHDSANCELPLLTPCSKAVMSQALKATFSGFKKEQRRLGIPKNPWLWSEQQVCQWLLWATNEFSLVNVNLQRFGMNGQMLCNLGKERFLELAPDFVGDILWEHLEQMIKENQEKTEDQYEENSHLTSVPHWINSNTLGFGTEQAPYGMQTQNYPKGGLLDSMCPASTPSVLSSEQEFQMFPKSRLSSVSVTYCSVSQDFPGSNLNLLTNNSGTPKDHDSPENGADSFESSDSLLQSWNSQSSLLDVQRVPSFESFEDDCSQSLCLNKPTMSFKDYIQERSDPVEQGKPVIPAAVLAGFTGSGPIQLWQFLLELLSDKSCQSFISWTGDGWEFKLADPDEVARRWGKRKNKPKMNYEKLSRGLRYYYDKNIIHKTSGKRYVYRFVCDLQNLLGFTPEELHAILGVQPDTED
# Method in brief: as §1
# SPIB = SPIB (Homo sapiens, UniProt Q01892 1-262)
# Chain of SPIB (Q01892 whole entry): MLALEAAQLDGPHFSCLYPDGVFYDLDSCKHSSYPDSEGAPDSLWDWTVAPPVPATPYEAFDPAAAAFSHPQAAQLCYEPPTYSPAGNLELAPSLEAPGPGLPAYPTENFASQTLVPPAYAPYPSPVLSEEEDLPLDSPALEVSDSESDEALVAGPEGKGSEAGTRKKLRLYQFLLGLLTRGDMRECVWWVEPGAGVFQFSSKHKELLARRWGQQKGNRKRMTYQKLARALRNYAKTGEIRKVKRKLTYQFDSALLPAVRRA
# Method in brief: as §1
# ELK4 = target: T9, ELK4 (Homo sapiens, UniProt P28324-2 1-405)
# T9 sequence: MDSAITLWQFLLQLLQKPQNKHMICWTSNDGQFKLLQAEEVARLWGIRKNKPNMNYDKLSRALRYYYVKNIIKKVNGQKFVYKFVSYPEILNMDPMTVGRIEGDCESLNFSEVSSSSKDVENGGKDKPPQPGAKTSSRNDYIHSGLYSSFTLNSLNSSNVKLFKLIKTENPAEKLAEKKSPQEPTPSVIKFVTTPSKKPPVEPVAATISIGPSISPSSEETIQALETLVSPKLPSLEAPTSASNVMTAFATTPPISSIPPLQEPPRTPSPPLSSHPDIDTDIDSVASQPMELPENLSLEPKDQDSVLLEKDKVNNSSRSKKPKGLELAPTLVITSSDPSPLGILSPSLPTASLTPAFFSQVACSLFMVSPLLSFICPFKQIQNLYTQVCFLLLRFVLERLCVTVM
# Method in brief: as §1
# ETV2 = target: T10, ETV2 (Homo sapiens, UniProt O00321 1-342)
# T10 sequence: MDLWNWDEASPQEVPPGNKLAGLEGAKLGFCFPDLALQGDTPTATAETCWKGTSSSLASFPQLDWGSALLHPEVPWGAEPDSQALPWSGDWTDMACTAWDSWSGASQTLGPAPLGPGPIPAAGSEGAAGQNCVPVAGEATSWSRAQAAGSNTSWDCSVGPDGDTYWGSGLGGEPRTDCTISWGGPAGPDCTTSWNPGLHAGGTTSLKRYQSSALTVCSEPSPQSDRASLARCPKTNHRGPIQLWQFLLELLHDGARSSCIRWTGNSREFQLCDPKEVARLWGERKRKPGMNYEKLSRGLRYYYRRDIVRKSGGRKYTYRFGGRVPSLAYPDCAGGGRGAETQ
# Method in brief: as §1
sequence,measurement,setting,value
ACATGA,binding signal,ELK1,"1.01 fold enrichment (6-mer frequency, TF over GST control)"
same,binding signal,SPI1,"1.01 fold enrichment (6-mer frequency, TF over GST control)"
same,binding signal,ELK3,"1.07 fold enrichment (6-mer frequency, TF over GST control)"
same,binding signal,SPIC,"1.02 fold enrichment (6-mer frequency, TF over GST control)"
same,binding signal,ELF4,"1.04 fold enrichment (6-mer frequency, TF over GST control)"
same,binding signal,ELF3,"1.03 fold enrichment (6-mer frequency, TF over GST control)"
CAGCAC,binding signal,GABPA,"1.03 fold enrichment (6-mer frequency, TF over GST control)"
same,binding signal,ELF1,"1.02 fold enrichment (6-mer frequency, TF over GST control)"
same,binding signal,EHF,"1 fold enrichment (6-mer frequency, TF over GST control)"
same,binding signal,SPIC,"1.11 fold enrichment (6-mer frequency, TF over GST control)"
same,binding signal,ELF3,"1.02 fold enrichment (6-mer frequency, TF over GST control)"
same,binding signal,ERF,"1.04 fold enrichment (6-mer frequency, TF over GST control)"
same,binding signal,ETS2,"1 fold enrichment (6-mer frequency, TF over GST control)"
CGCGCA,binding signal,EHF,"1.07 fold enrichment (6-mer frequency, TF over GST control)"
same,binding signal,SPIB,"1.04 fold enrichment (6-mer frequency, TF over GST control)"
same,binding signal,ELK3,"1.01 fold enrichment (6-mer frequency, TF over GST control)"
same,binding signal,SPIC,"1.01 fold enrichment (6-mer frequency, TF over GST control)"
same,binding signal,ELK4,"1.13 fold enrichment (6-mer frequency, TF over GST control)"
same,binding signal,ETV2,"1.02 fold enrichment (6-mer frequency, TF over GST control)"
CGCTGT,binding signal,ELF1,"1.01 fold enrichment (6-mer frequency, TF over GST control)"
same,binding signal,SPIC,"1.1 fold enrichment (6-mer frequency, TF over GST control)"
same,binding signal,ELK4,"1.04 fold enrichment (6-mer frequency, TF over GST control)"
same,binding signal,ETV2,"1.01 fold enrichment (6-mer frequency, TF over GST control)"
same,binding signal,ERF,"1.12 fold enrichment (6-mer frequency, TF over GST control)"
AGCACG,binding signal,SPIC,"1.02 fold enrichment (6-mer frequency, TF over GST control)"
same,binding signal,ERF,"1.01 fold enrichment (6-mer frequency, TF over GST control)"
